Vaccinia mCherry: inhibitors of vaccinia virus infection (mCherry reporter signal) | Vaccinia virus mCherry reporter infection, fluorescence | actives 0.63% (n = 310,000) | AID 720579 | Potency, µM (highest dose often 36.5 µM), usual class: inhibitors; calls by dose curve; tested in A549 cells; also: nearly all actives have a fitted effect of over 35% in size
MARV entry inh: blocks Marburg virus binding to or entry into cells. AID 540276. actives 1.8% (n = 300,000). Potency, µM (doses to about 37.8 µM), actives largely listed as inhibitors. Marburg virus pseudotyped entry inhibition, cell reporter; calls by dose curve; tested in HEK293 cells
LASV entry inh: Lassa virus entry inhibition; Lassa virus pseudotype entry inhibition, cell reporter; Potency, µM (series often up to 37.9 µM), usual class: inhibitors; actives 1.2% (n = 300,000); AID 540256; calls by dose curve; tested in HEK293 cells; also: nearly all actives have a fitted effect of over 50% in size
HCV inhibitor: blocks hepatitis C virus; Huh7.5.1 HCVcc-Cre infection, luciferase reporter, 44 h; Potency, µM (titrated, usually from 41.8 µM), usual class: inhibitors; actives 3.4% (n = 340,000); active = well fitted inhibition curve with a large enough effect; inconclusive = small, poorly fitted or top-dose-only effect, or another doubt; inactive = no such curve, though single readings can be large or run the other way
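Antiviral activity was scored by luciferase reporter output from cells infected with HCVcc-Cre (~0.5 moi) in presence of compound, 44 h infection period, cells seeded 1,000/well 4 h prior.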
VACV Venus inh: inhibitors of vaccinia virus (Venus reporter) | Potency, µM (top dose mostly 36.5 µM), most hits filed as inhibitors | Vaccinia virus Venus reporter expression, fluorescence | AID 720580 | actives 0.46% (n = 330,000); calls by dose curve; tested in A549 cells; also: nearly all actives have a fitted effect of over 30% in size
HCMV inh: inhibitors of human cytomegalovirus; activity change, negative = inhibition, % at 57.5 µM; HFF cells, HCMV-luciferase reporter, 72 h; stronger effect = lower value; actives 4.5% (n = 410,000); in the data active = activity change below about -60%; inconclusive = no clear call, values can overlap the other calls; inactive = above about -39%
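Two compound doses tested in HFFs infected with HCMV-luciferase, MOI 1 PFU/cell, 72 h at 37C. Lysate luminescence read with OneGlo; data normalized against buffer-only and 10uM Salinomycin inhibitor controls.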
Hits are given with their value; . = inactive; ? = inconclusive; / = no result shown; + = active, no number; ! = repeats disagree; [ ] = another dose, or the depositor's remark. In the library only some 7.8% were active in any assay of this set; here they are far more common.

SMILES	Vaccinia mCherry	MARV entry inh	LASV entry inh	HCV inhibitor	VACV Venus inh	HCMV inh
Cc1ccccc1/C=N/NC(=O)c1sccc1C	.	.	.	.	.	.
Cc1cc(N/N=C/c2ccc(F)cc2)nc(NCc2ccccc2)n1	?	?	?	11.2µM	.	.
COc1ccc(-c2nc3cc(C(C)C)ccc3o2)cc1NC(=O)COc1ccc(C)cc1C	.	.	.	/	.	.
Cc1ccc(/C=N/Nc2cc(C)nc(NCc3ccccc3)n2)cc1	?	?	?	7.08µM	.	.
C=CCNC(=O)C1CC1(c1cccc(C)c1)c1cccc(C)c1 (stereo not drawn)	.	.	.	.	.	.
CN1CCC[C@@H]1CCNC(=O)c1c(-c2ccc3c(c2)OCO3)noc1-c1ccsc1	.	/	/	.	?	-75.3
CCOc1cc(CNCCCN2CCOCC2)cc(Cl)c1OCC(=O)NC(C)(C)C	.	?	?	11µM	.	.
COc1ccc(-c2cnnc(N/N=C/c3ccc(C)o3)n2)cc1	.	.	?	.	.	?
Cn1c(=O)c2c(nc(Cl)n2CC(=O)NC2(C#N)CCCCC2)n(C)c1=O	.	.	.	.	.	-101
CCOc1ccc(CNC(=O)c2ccc3c(c2)N(Cc2ccccc2)CCS3)cc1	.	?	/	/	.	.
Cc1cccc(NC(=O)c2nc[nH]c2C(=O)N[C@H](C)c2ccccc2)c1	28µM	/	/	?	?	.
Cn1c(-c2cccc(C(F)(F)F)c2)cc2cnc(Nc3cccc(Oc4ccccc4)c3)cc21	/	/	/	/	/	.
COc1ccc(CNc2nc(NCc3ccc(OC)cc3)n(C(=O)c3ccncc3)n2)cc1	/	/	/	.	/	.
Brc1ccc(-c2ccc(/C=N/Nc3nncc(-c4ccccc4)n3)o2)cc1	.	.	.	.	.	?
COCCNC(=O)COC(=O)C1=Cc2ccccc2OC1	.	?	.	13µM	.	.
Cc1ccc(C)c(NC(=S)NC(NC(=O)N(C)C)C(Cl)(Cl)Cl)c1 (stereo not drawn)	.	.	.	.	.	.
COc1ccc(C(=O)N2CCN(c3ccc([N+](=O)[O-])c(NCCc4ccc(OC)c(OC)c4)c3)CC2)cc1	?	?	4.5µM	1µM	.	-99
Cc1ccccc1Cn1c2ccccc2c2cnn(CC(=O)NC(C)CCc3ccccc3)c(=O)c21 (stereo not drawn)	.	.	?	/	.	-75
COc1cccc(CNC(=O)c2c(OC)cc(=O)n3c2CCN(C(=O)c2ccoc2C)CC3)c1	.	/	/	/	.	/
COc1ccc(N(CC(=O)N/N=C/c2ccc(-c3ccc([N+](=O)[O-])cc3)o2)S(=O)(=O)c2ccc(C)cc2)cc1	.	?	.	?	.	-68
CC(C)=CCC/C(C)=C/CNC(=O)C[C@H]1C[C@H](C(=O)N2CCOCC2)[C@@]2(C)c3[nH]c4cc(-c5ccco5)ccc4c3CCN2C1=O	?	/	/	?	11µM	/
CCC(=O)c1ccc(OCC(=O)Nc2nc(-c3cccnc3)cs2)cc1	.	.	?	.	.	.
Cc1nn(-c2cc(N3CCCCCC3)ccc2[N+](=O)[O-])c(=O)c2ccccc12	/	.	?	13µM	/	.
COc1ccccc1CNC(=O)c1cnn2c(C)c(Cc3ccc(F)cc3)c(C)nc12	.	/	?	/	.	.
Cc1oc(-c2ccccc2NS(C)(=O)=O)nc1CN(C)Cc1ccc(Cl)cc1	.	/	/	/	.	/
SMILES	Vaccinia mCherry	MARV entry inh	LASV entry inh	HCV inhibitor	VACV Venus inh	HCMV inh
COc1ccc(OC)c(Nc2c3ccccc3nc3ccccc23)c1	?	6.3µM	?	?	?	-71
Cc1ccc(NNC(=O)c2cc(C(C)(C)C)nn2Cc2ccccc2)cc1	?	.	?	?	.	.
COc1ccc(/C=C(/C#N)c2nc(-c3ccc(Br)cc3)cs2)cc1	.	/	?	/	.	.
CC12C=C(/C=C/c3ccc(C(F)(F)F)cc3)C(C)(C1)C(c1ccc(C(F)(F)F)cc1)CC2=O (stereo not drawn)	/	.	/	/	/	/
O=C(N/N=C1\CC(c2ccccc2)Oc2ccccc21)c1cccnc1 (stereo not drawn)	.	.	?	.	.	-83
COc1ccc(NC(=O)c2oc3ccccc3c2NC(=O)Cc2cccs2)cc1	.	.	.	/	.	.
NC1(C#Cc2ccc3oc(=O)c(-n4cc(-c5ccsc5)nn4)cc3c2)CCCCC1	.	/	/	?	?	-72
Cc1ccc(C)c(Cn2c3ccccc3c3cnn(CC(=O)NCCCc4ccccc4)c(=O)c32)c1	.	?	.	/	.	.
O=C(Nc1ccncc1)c1ccc(Cl)c(S(=O)(=O)N2CCCCC2)c1	.	?	?	10µM	.	/
COc1cc2c3nnc(-c4ccc(F)cc4)c-3cn(Cc3ccc(C)cc3)c2cc1OC	.	/	/	.	.	.
Cn1cc(C=O)c2ccccc21	.	/	/	.	.	.
CCc1nnc(NC(=O)Cn2c(=O)oc3ccccc32)s1	/	.	.	.	.	.
CN1C(=O)C2(NCCc3c2[nH]c2ccccc32)c2ccccc21 (stereo not drawn)	/	.	.	.	.	.
COC(=O)c1cn[nH]c1NC(=S)Nc1ccc(Cl)c(Cl)c1	/	?	?	.	/	?
Cc1nnc(SCCn2c(N3CCC(Cc4ccccc4)CC3)nc3c2c(=O)[nH]c(=O)n3C)s1	.	?	?	?	.	/
O=[N+]([O-])c1ccc(S(=O)(=O)N(CC(O)CN2CCCCC2)c2ccccc2)cc1 (stereo not drawn)	.	.	/	?	.	.
Cc1nc(C(F)(F)F)ccc1C(=O)N1CCC1(C)C(=O)NS(=O)(=O)c1cccc(Cl)c1 (stereo not drawn)	.	/	/	/	.	-91
O=C(Nc1ccc2c(c1)CCC2)C1CCN(c2c3c(nc4ncnn24)CCC3)CC1	/	?	?	4.5µM	/	-101
CCOc1ccc(NC(=O)c2ccc3nc(C(C)C)oc3c2)cc1	.	/	.	/	?	.
Cc1coc2c(C)c3oc(=O)c(CC(=O)NCc4ccccc4)c(C)c3cc12	.	.	.	/	.	.
COc1ccc2sc3c(=O)[nH]c4ccccc4c3c2c1	/	.	.	.	?	-83
O=C(COc1ccc(Cl)cc1Cl)NNC(=S)Nc1ccc(F)cc1	/	.	.	.	/	-103
CCOc1ncccc1C(=O)NCCc1ccc(S(N)(=O)=O)cc1	.	.	.	.	.	-67
O=C(O)COc1ccc(Br)cc1/C=N/O	/	.	.	.	.	.
Cc1c(CC(=O)NCCc2ccc(Cl)cc2)c(=O)oc2c(C)c3occ(C(C)(C)C)c3cc12	.	.	.	/	.	-68
CCOCCc1nnc(NC(=O)C(=O)c2cc(C)n(-c3ccc(C)cc3C)c2C)s1	.	?	.	/	.	.
Cc1[nH]n(-c2ccccc2)c(=O)c1/C=N/NC(=O)c1cccc([N+](=O)[O-])c1	/	?	?	.	.	-104
Cc1ccc(-c2nn(-c3cc(N4CCNCC4)ccc3[N+](=O)[O-])c(=O)c3ccccc23)cc1	.	?	?	?	.	-68

Assay outcomes as filed in PubChem BioAssay.
